Screens (PubChem BioAssay)
Pf growth 48h: inhibits P. falciparum growth in the first generation, 48 h; P. falciparum luciferase growth in erythrocytes, 48 h; Potency, µM (doses to about 28.7 µM), for inactives: at the top dose activity change, negative = inhibition, most hits filed as inhibitors; hit rate 5.9% among 310,000; further: potency means the concentration at half of the fitted maximal effect; on the % scale 0 is the no-effect control and ±100 the full control effect
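Luciferase-expressing parasites in RBCs, 2% Hct / 0.1% parasitemia final; RPMI 1640 + 0.5% Albumax; 37 C, 5% CO2, one generation; luminescence read-out, lower signal = inhibition.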
Cycloheximide cs: counter-screen hit for Shiga toxin inhibitors, cycloheximide. cell reporter, cycloheximide protein synthesis inhibition counterscreen. max response, %. hit rate 12% among 300,000. AID 2314; in the data active means max response mostly above about 13%, no sharp cut-off; inactive means mostly below about 14%; further: read at 38.3 µM for the half of the compounds with a filed dose; 0% is about no effect
Pf growth 96h: inhibits malaria parasite growth, 96 h; AID 504834; hit rate 6.9% among 320,000; P. falciparum luciferase reporter growth, 96 h; Potency, µM (doses to about 28.7 µM), for the others: top-dose activity change, negative = inhibition, most hits filed as inhibitors; further: potency means the concentration at half of the fitted maximal effect; on the % scale 0 is the no-effect control and ±100 the full control effect
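Two parasite generations (96 h, 37 C, 5% CO2) of compound exposure in infected erythrocytes (0.05% parasitemia, 2% hematocrit). Luciferase-reporter P. falciparum; decreased luminescence indicates inhibited growth, aimed at apicoplast-acting delayed death.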
Shiga toxin inh: Shiga toxin inhibition. Vero cells, Shiga toxin protein synthesis inhibition reporter. inhibition, % at 38.7 µM. hit rate 9.2% among 290,000; in the data active means inhibition mostly above about 28%, no sharp cut-off; inactive means mostly below about 43%; further: 0% is about no effect
AMA1-RON2 inh: AMA1-RON2 (P. falciparum) interaction inhibition | AlphaScreen AMA1-biotinylated RON2 peptide binding | hit rate 0.2% among 360,000 | Potency, µM (doses to about 58.2 µM), without a hit: at the highest dose activity change, negative = inhibition, hits mostly inhibitors;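 further: potency means the concentration at half of the fitted maximal effect; 0% = vehicle wells and -100% = peptide control; nearly all actives have a fitted effect of over 45% in size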
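AMA1 (3D7) with his tag at 25 nM final met compounds first, then biotinylated RON2 peptide at 25 nM; detection used donor plus acceptor beads, 10 µg/mL apiece, read by AlphaScreen after 30 min at room temperature.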
HCV inh: HCV inhibition; AID 651820; hit rate 3.4% among 340,000; Potency, µM (doses to about 41.8 µM), without a hit: top-dose activity change, negative = inhibition, hits mostly inhibitors; Huh7.5.1 HCVcc-Cre infection, luciferase reporter, 44 h; further: potency means the concentration at half of the fitted maximal effect; on the % scale 0 is the no-effect control and ±100 the full control effect
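A cell-based infection assay in which seeded cells (1,000 per well) receive test compound after 4 h, are inoculated with HCVcc-Cre at approximately 0.5 moi, and are incubated 44 h before luminescence detection.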
* marks the source's active call; other numbers are inactive results; i = inactive; ? = inconclusive; . = no result given; [ ] = another dose, or the depositor's remark. The list is not random: actives were taken first. Their share in the collection is about 21%. Unless noted, the call rests on the fitted dose curve; in most records, active means well fitted curve in the direction sought with a large enough effect; inconclusive means small, poorly fitted or top-dose-only effect, or another doubt; inactive means no such curve, though single readings can be large; an effect the other way counts as inactive or inconclusive.

SMILES | Pf growth 48h | Cycloheximide cs | Pf growth 96h | Shiga toxin inh | AMA1-RON2 inh | HCV inh
CCC(=O)c1cn(CC(=O)NCC2CCCO2)c2ccccc12 (stereo unspecified) | -1% | -2 | -25% | 17 | -10% | 20%
Cc1ccc(CC2CC(=O)N(c3ncccn3)C2=O)cc1 (stereo unspecified) | 33% | -3 | 42% | -5 | 1% | 32%
CC(=O)c1ccc(NC(=S)NC(=O)/C=C/c2ccccc2)cc1 | 22% | 24* | 11% | 38* | 3% | 8%
CCCCOC(=O)Nc1ccc(S(=O)(=O)Nn2cnnc2)cc1 | 10% | -2 | 51% | 19 | -1% | 6%
Cc1c(Cl)cccc1NC(=O)c1ccco1 | 31% | 10 | ? | . | -2% | 15%
Cc1c(C)[n+](=O)c(C)c(C)n1[O-] | . | . | . | . | 0% | 4%
CCSC1=C(C#N)C2(CCCC2)C(C#N)=C(N)N1 | 9.3µM* | 10 | -4% | 13 | -12% | ?
C=CCn1c(O)c(/C=C2\C=NN=C2c2ccccc2)sc1=S | 2% | -2 | -2% | -9 | -8% | ?
Cn1c(-c2ccccc2[N+](=O)[O-])[n+](C)c2ccccc21 | 10µM* | 1 | 4.1µM* | 8 | 2% | -5%
Cc1cc2oc(=O)cc(CN3CCc4ccccc43)c2cc1Cl | 3% | -5 | ? | -4 | -16% | -11%
CC[C@H](C)[C@H](NC(=O)[C@@H](N)Cc1ccc(O)cc1)C(=O)NCC(=O)N[C@@H](CO)C(=O)N[C@@H](CCCN=C(N)N)C(N)=O | . | -7 | . | -8 | . | .
Cc1cc(=O)c2cc3nc(-c4cccnc4)oc3c(Br)c2o1 | ? | 15* | 10% | 42 | . | .
Cn1cc(CN(CCCN2CCOCC2)C(=S)Nc2cccc(Cl)c2)c2ccccc21 | 0% | -5 | ? | -17 | ? | 8.9µM*
COc1ccc(-n2c(Cc3cccn3C)nnc2SCC(=O)Nc2ccc(C(C)=O)cc2)cc1 | . | -2 | 0.47µM* | -4 | 6% | -12%
CC(C)Cn1cc(C(=O)NCC2CCCO2)c2c3ccccc3n(C)c2c1=O (stereo unspecified) | 13µM* | 5 | -41% | 3 | 7% | -14%
O=C(Nc1ccc(-c2ccc([N+](=O)[O-])cc2)cc1)c1ccccc1F | 26% | 16 | 10% | 12 | 14% | 16%
COCCNc1nc(CSc2ccccc2)nc2sc(C)c(C)c12 | ? | -1 | ? | 11 | -4%[2.32 µM] | 25µM*
COc1ccccc1-c1cc(C(F)(F)F)nc(S(=O)(=O)CCCC(=O)NC(C)C)n1 | -8% | -3 | 13% | -11 | 7% | ?
CCCN(CCC)c1nc2ccccc2n2c(C)nnc12 | 0% | -2 | -22%[5.75 µM] | -5 | -16% | 3.2µM*
CCOC(=O)C1=C(COC(=O)C2CC(=O)N(c3ccccc3F)C2)NC(=O)NC1C (stereo unspecified) | -21% | . | ? | . | 7%[11.6 µM] | 22%
CC(C)(C)C(=O)c1c(N)[nH]c(C(=O)c2ccccc2)c1-c1cc2ccccc2nc1Cl | . | . | . | . | -2% | .
CCCCN(C1CCS(=O)(=O)C1)S(=O)(=O)c1cc(C)ccc1C (stereo unspecified) | ? | . | ? | . | 2% | ?
O=C1CCC(=O)N1OCCCOc1ccc(Br)cc1Cl | -1% | 30* | 0% | 18 | 2% | 0%
CCOC(=O)[C@]12CCCC=C1N(Cc1ccc(Cl)cc1Cl)C(=O)[C@H](CC(=O)NCc1cccc3ccccc13)C2 | . | . | . | . | -6% | .
CC(C)(C)C(=O)Nc1cccc(-c2nc3ccccc3[nH]2)c1 | -1% | 4 | . | -6 | -3% | ?
SMILES | Pf growth 48h | Cycloheximide cs | Pf growth 96h | Shiga toxin inh | AMA1-RON2 inh | HCV inh
O=C(O)C(=O)/C(=C\c1ccsc1)c1ccc2ccccc2n1 | 234% | 27* | i | 87* | 0% | 21%
C=CCn1c(C)cc(C(=O)CSc2nnc3n(CCC)c(=O)c4ccccc4n23)c1C | . | . | . | . | 2% | -17%
COC(=O)c1cc2c(cc1N)OCCO2 | 30% | 25* | 4% | 26 | -8% | 3%
CCn1c(Cc2ccc(OC)cc2)nnc1SCc1nc2ccccc2c(=O)[nH]1 | -17% | 0 | ? | -5 | 10% | -12%
O=C(N/N=C/c1cccc(Cl)c1)C(c1ccncc1)N1CCOCC1 (stereo unspecified) | 18% | 1 | ? | 28 | 46% | 0%
COc1ccc(C(=O)CSc2nnc(-c3cc4ccccc4cc3O)n2Cc2ccco2)cc1 | 2.3µM* | 7 | -1% | 7 | 31% | 11µM*
O=C(CN1C(=O)CSc2ccccc21)Nc1ccc2c(c1)OCCO2 | . | 29* | 24% | 54 | -1% | 5%
O=S(=O)(c1cc(F)ccc1F)N1CCN(c2ncnc3ccccc23)CC1 | . | . | . | . | -1% | 3.2µM*
COc1ccc(OC)c(-n2c(-c3ccc(S(C)(=O)=O)cc3)cc(C=O)c2C)c1 | 12µM* | 2 | ? | 16 | -7% | 10%
Cc1ccc(C)c(OCCC(=O)OCC(=O)Nc2ccc(Cl)cn2)c1 | ? | . | 29% | . | -1% | 6%
O=C(CN1CCN(c2cccc(C(F)(F)F)c2)CC1)N(C1CC1)C1CCS(=O)(=O)C1 (stereo unspecified) | -15% | . | ? | . | 2% | -1%
CCN(CC)CCNC(=O)c1ccc(NC(=O)c2cccc(-n3cnnn3)c2)cc1 | ? | . | ? | . | 2% | 37%
COC(=O)c1nc(NC(=S)NC(=O)c2cccs2)sc1C | 35% | 23* | ? | 51* | 29% | 0%
C[C@@H]1C(SC2Cn3cnc[n+]3C2)=C(C(=O)[O-])N2C(=O)[C@H]([C@@H](C)O)[C@@H]12 (stereo partly specified) | -12% | . | 4% | . | . | .
Cc1ccc(-c2nc3ccccc3n2C)o1 | . | 57* | 11% | 74* | -5% | -50%
CCn1c(O)c(N=NC(=O)Cn2ccc(C(F)(F)F)n2)c2ccccc21 | 20% | 10 | 0% | 12 | -2% | -2%
CC(C(=O)Nc1nc(-c2ccc(F)cc2)cs1)N1C(=O)C2CC=CCC2C1=O (stereo unspecified) | -14% | . | 0% | . | 10% | -8%
